The source of these data is PubChem BioAssay (NCI).

This is part of a sample that, as a whole, favours compounds with a hit. Of some 83,000 tested, about 20% had one in any assay.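 How to read the values: 0–100, growth inhibition (40 = 60% inhibited); 0, no net growth; -100 to 0, cell death (-40 = 40% of starting cells died; -100 = all dead).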 Activity calls are given as the source filed them.

The assay relates to T-47D breast. Kind of assay: NCI-60 one-dose screen, 48 h (100 = growth as untreated, 0 = no growth, -100 = all killed). The note with it: 10 µM. The protocol:
Growth inhibition of the T-47D human tumor cell line is measured as a screen for anti-cancer activity. Cells are grown in 96 well plates and exposed to the test compound for 48 hours. Compounds are tested at a single concentration, which is 10^-5 M for most compounds. The reported endpoint is percent growth (GI% or GIPRCNT), where numbers from 0 - 100% represent growth inhibition, and numbers from -100% - 0 represent cell death. For example, a value of 40 represents 60% growth inhibition. A value of 0 means no net growth occurred over the course of the experiment. A value of -40 indicates 40% of cells at the beginning of the experiment died by the end of the experiment. A value of -100 means all cells are dead at the end of the experiment.
NCI-60 Human Tumor Cell Lines Screen was performed using the standard one-dose NCI protocol, which is described in more detail at https://dtp.cancer.gov/discovery_development/nci-60/default.htm.
Compounds with GIPRCNT values below 10 were considered active. Activity score was based on GIPRCNT using the following formula: […]
Score is 0 for GIPRCNT values of 100 or above, 50 for GIPRCNT values of 0, and 100 for GIPRCNT values of -100.
For the molecule `O=C1/C(=C/c2ccc(O)cc2)Oc2ccc(Cl)cc21`, the growth was 72.2% (inactive). On to `N#CCC1CCCC1`, for which the growth was 101% (inactive). As to `COc1ccc2c(=O)cc(C(Cl)(Cl)Cl)oc2c1`, the growth is 4.96% (active).

Consider `C[C@H](NC(=O)[C@@H]1CSSC[C@@H](NC(=O)Cc2nc3ccccc3cc2O)C(=O)NCC(=O)N1C)c1ccccc1`, for which the growth is 77.1% (inactive).

In the case of `O=C(N/N=C/c1ccccc1O)c1ccccc1`, the growth was 25.5% (inactive).

As to `COC1OC2COC(c3ccccc3)OC2C(=O)C1NC(=O)c1ccccc1` (stereo not given), the growth was 98.6% (inactive). Take `O=NN(CCCl)C(=O)Nc1ccc(NC(=O)N(CCCl)N=O)cc1`: the growth was 102% (inactive). Regarding `CCOc1cc(Br)c(C(C)NC(=O)c2cccc(OC)c2)cc1OCC` (stereo not given), the growth is 80.8% (inactive). Next, `Cc1ccc(S(=O)(=O)Nc2cccc3[nH]c(C(F)(F)F)nc23)cc1`: 47.2% (inactive); `Oc1ccc(Cn2cc3c(c2-c2ccccc2)CCc2cnoc2-3)cc1`: 78.4% (inactive); `O=C(c1ccccc1)C(Sc1ccccc1)c1ccccc1` (stereo not given): 90.8% (inactive).

Take `C/C(=N\NC(=O)c1sc(=S)n(C)c1N)c1cc2ccccc2o1`: the growth was 78.2% (inactive).

Turning to `Nc1ncncc1-c1ccc(F)cc1`, the growth is 96.7% (inactive). As for `Cc1cc(C(C)(C)CC(C)(C)C)ccc1OCCOCC[N+](C)(C)Cc1ccccc1`, the growth is 7.06% (active).

Turning to `CCNC1(NC#N)CCCCC1`, the growth was 104% (inactive).

Consider `c1ccc(COCC[P+](c2ccccc2)(c2ccccc2)c2ccccc2)cc1`, for which the growth is 12% (inactive). Next, `CCOC(=O)CSC(=S)SCC(=O)OCC`: 89.6% (inactive); `O=C(COc1ccc(Cl)cc1Cl)Oc1coc(CSc2nc3ccccc3s2)cc1=O`: 101% (inactive); `C[C@@H]1N=C(c2ccc(Br)cc2)Nc2nc3ccccn3c2C1=O`: 67.2% (inactive). With `COc1ccc(C2=Cc3ccc(OC(C)=O)cc3OC2)cc1`, the growth was 87.3% (inactive). To `CC(C)c1[nH]nc2c(NCc3ccc(-c4ccccn4)cc3)nc(SCCN)nc12` belongs -15.6% (active); to `N#Cc1ncc(-c2cc(F)ccc2F)c(NC2CCCCCC2)n1`, 69.5% (inactive); to `CCN(CC)CCCOC(=O)Nc1ccccc1Cl`, 106% (inactive).

As for `CC(C)=C1CCC(C)C/C1=N\N=C(N)N` (stereo not given), the growth is 97.4% (inactive). As to `O=S(=O)(NCCO)c1ccc(OCCOc2ccc(S(=O)(=O)NCCO)cc2)cc1`, the growth is 84.5% (inactive). For the molecule `CCN1CCN(c2ccc(Nc3ncnc4c3nnn4CCc3cc(OC)cc(OC)c3)cc2)CC1`, the growth is 73.3% (inactive). As to `O=C(Nc1cccc(Cl)c1)OCC(COC(=O)Nc1cccc(Cl)c1)(COC(=O)Nc1cccc(Cl)c1)[N+](=O)[O-]`, the growth is 14.7% (inactive). On to `O=C(Nc1cccc([N+](=O)[O-])c1)NN1CCCCCC1`, for which the growth is 81.7% (inactive). `O=C(Nc1cccc(Cl)c1)Nc1cc2ncncc2cc1OCc1cccc(F)c1`: the growth was -5.19% (active).

For the molecule `Cc1cccc2c(Nc3ccc(NS(C)(=O)=O)cc3)c3ccc([N+](=O)[O-])cc3nc12`, the growth is 0.696% (active).

`Nc1ccn([C@@H]2O[C@H](COP(=O)(O)O[C@@H]3C[C@H](n4cc(F)c(=O)[nH]c4=O)O[C@@H]3COP(=O)(O)O[C@@H]3C[C@H](n4cc(F)c(=O)[nH]c4=O)O[C@@H]3COP(=O)(O)O[C@@H]3C[C@H](n4cc(F)c(=O)[nH]c4=O)O[C@@H]3COP(=O)(O)O[C@@H]3C[C@H](n4cc(F)c(=O)[nH]c4=O)O[C@@H]3COP(=O)(O)O[C@@H]3C[C@H](n4cc(F)c(=O)[nH]c4=O)O[C@@H]3COP(=O)(O)O[C@@H]3C[C@H](n4cc(F)c(=O)[nH]c4=O)O[C@@H]3COP(=O)(O)O[C@@H]3C[C@H](n4cc(F)c(=O)[nH]c4=O)O[C@@H]3COP(=O)(O)O[C@@H]3C[C@H](n4cc(F)c(=O)[nH]c4=O)O[C@@H]3COP(=O)(O)O[C@@H]3C[C@H](n4cc(F)c(=O)[nH]c4=O)O[C@@H]3COP(=O)(O)O[C@@H]3C[C@H](n4cc(F)c(=O)[nH]c4=O)O[C@@H]3COP(=O)(O)OCCOCCOCCOCCOCCOCCO)[C@H](O)C2O)c(=O)n1` (stereo not given in full): the growth is 80.5% (inactive). `COc1ccc(-c2ccccc2)cc1C(=O)c1ccc(-c2ccccc2)cc1`: the growth is 85.7% (inactive).

As for `CCCCNC(=O)Oc1ccc(/C(=C(\C)c2ccc(OC)cc2)c2ccc(OCCN3CCCCC3)cc2)cc1`, the growth was 32.4% (inactive). For `COc1cc(/C=C/C(=O)c2cc(-c3ccc(F)cc3)ccc2O)cc(OC)c1OC`, the growth is 42.1% (inactive). On to `Cc1ccc(-n2c(-c3cc4c([nH]c5ccccc54)c(-c4cccc(O)c4)n3)n[nH]c2=S)cc1`, for which the growth was 20.4% (inactive). On to `N/C(=N\O)c1cn(C2OC(CO)C(O)C2O)c2ncnc(N)c12` (stereo not given), for which the growth was -7.04% (active). Take `O=C(C=P(c1ccccc1)(c1ccccc1)c1ccccc1)c1ccc(Br)cc1`: the growth is 87.9% (inactive). As for `N=C(N)c1ccc(-c2ccc(-c3ccccc3)s2)s1`, the growth is -66.9% (active). Consider `Cc1ccc(C(=O)O)c(N)c1C`, for which the growth is 94.5% (inactive). For `COc1ccccc1NC1=C(N2CCCCC2)C(=O)c2ccccc2C1=O`, the growth was 77.4% (inactive).
